Test results: PubChem BioAssay (NCI)
Compounds without any hit were thinned out: in the full panel of roughly 79,000, 15% have a hit. Values without a mark were called inactive. Activity calls are given as the source filed them. Cut-off read from the data, not from the text of the source: active = growth inhibition above about 70%; inactive = the rest.

Test: NCI Yeast Anticancer Drug Screen. Data for the wt1 strain (AID 149);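 note: 0% = growth of vehicle-treated wt1 cultures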
Conditions: S. cerevisiae wt1 strain (SPY 50644) growth inhibition, stronger effect = higher value
Method: Growth inhibition of yeast strains with defined genetic alterations is measured as a screen for potential anti-cancer activity. Selected strains with alterations in DNA damage repair or cell cycle control were exposed to compounds and growth inhibition was measured relative to vehicle treated controls. The strain used in this assay is wt1

Structure (SMILES) | growth inhibition (at 1.2 µM) [%] | growth inhibition (at 3.7 µM) [%] | growth inhibition (at 11.0 µM) | growth inhibition (at 33.0 µM) | growth inhibition (at 100.0 µM)
[N-]=[N+]=C1C(Cl)=C(Cl)C(Cl)=C1Cl | -3 | -2 | 44% | 97% (active) | 99% (active)
COc1cc([C@@H]2c3cc4c(cc3C[C@@H]3COC(=O)C32)OCO4)cc(OC)c1O (stereo not given in full) | 32 | 34 | 65% | 86% (active) | 93% (active)
COc1cc(C2c3cc4c(cc3[C@@H](Nc3ccc(N)cc3)C3COC(=O)[C@H]23)OCO4)cc(OC)c1O (stereo not given in full) | -35 | 64 | 95% (active) | 94% (active) | 88% (active)
BrCC[N+]12CC[N+](CCBr)(CC1)C2 | 1 | 6 | 14% | 82% (active) | 94% (active)
S=C1NC2(CCCCC2)NC12CCCCC2 | -2 | -3 | 3% | 8% | 13%
CCOC(=O)C1C2c3ccccc3C(c3ccccc32)C1C(=O)OCC (stereo not given) | -1 | -2 | -1% | 2% | 79% (active)
CC[C@]1(O)CC(OC2CC(N(C)C)C(O)C(C)O2)c2c(cc3c(c2O)C(=O)c2c(O)cccc2C3=O)[C@@H]1C(=O)OC (stereo not given in full) | -2 | -4 | -1% | 91% (active) | 96% (active)
CSC(=Nc1ccccc1)N(c1ccccc1)c1nc(=[N+](C)C)ss1 | -2 | 7 | 54% | 93% (active) | 98% (active)
